Measurements taken from PubChem BioAssay AID1159580 (chemical genetic matrix, 2015).
Where “and” joins values, the source holds several entries; their conditions need not be identical. Equal values may be shown once. Out of some 5,500 compounds screened, about 2,000 (36%) were called active. Inconclusive results (about 18%) are left out. No stated cut-off is given here; in the data, active means normalized growth mostly below about 0.91 (no sharp cut-off); inconclusive means no clear call, values can overlap the other calls; inactive means mostly above about 0.92. The list shows a part of the results.

Test: chemical genetic growth profiling, strain panel (AID 1159580);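 further: tested at 20 µM; growth read once vehicle control cultures reached saturation at 30 °C; 1 = growth at the plate median or of vehicle wells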
Conditions: S. cerevisiae deletion strains, growth OD

Measured: normalized growth

C[C@@H](CO)NC(=O)C1C=C2c3cccc4[nH]cc(c34)C[C@H]2N(C)C1 (stereo partly specified)
inactive: locus YAL013W, strain DEP1, stronger effect = lower value 1.02 | locus YAL021C, strain ccr4, stronger effect = lower value 1.01 | locus YAL026C, strain drs2, stronger effect = lower value 0.989 | locus YAL030W, strain snc1, stronger effect = lower value 1.03 | locus YBL061C, strain skt5, stronger effect = lower value 1.02 | locus YBR009C, strain hhf1, stronger effect = lower value 0.979 | locus YBR021W, strain FUR4, stronger effect = lower value 0.963 | locus YBR023C, strain chs3, stronger effect = lower value 1.01 | locus YBR171W, strain sec66, stronger effect = lower value 1.02 | locus YBR229C, strain ROT2, stronger effect = lower value 0.997 | locus YBR231C, strain swc5, stronger effect = lower value 1.02 | locus YBR279W, strain paf1, stronger effect = lower value 1 | locus YCL011C, strain gbp2, stronger effect = lower value 0.991 | locus YCL016C, strain dcc1, stronger effect = lower value 0.955 | locus YCL029C, strain bik1, stronger effect = lower value 0.986 | locus YCL069W, strain vba3, stronger effect = lower value 1.01 | locus YCR088W, strain abp1, stronger effect = lower value 1.01 | locus YDL005C, strain med2, stronger effect = lower value 1.02 | locus YDL035C, strain GPR1, stronger effect = lower value 1.03 | locus YDL040C, strain nat1, stronger effect = lower value 1.01 | locus YDL074C, strain BRE1, stronger effect = lower value 1.08 | locus YDL101C, strain DUN1, stronger effect = lower value 0.996 | locus YDL134C, strain PPH21, stronger effect = lower value 0.995 | locus YDL185W, strain tfp1, stronger effect = lower value 0.983 | locus YDL192W, strain arf1, stronger effect = lower value 0.994 | locus YDR001C, strain nth1, stronger effect = lower value 1 | locus YDR069C, strain doa4, stronger effect = lower value 1.04 | locus YDR101C, strain arx1, stronger effect = lower value 0.997 | locus YDR137W, strain rgp1, stronger effect = lower value 0.984 | locus YDR150W, strain NUM1, stronger effect = lower value 0.987 | locus YDR159W, strain sac3, stronger effect = lower value 0.937 | locus YDR162C, strain NBP2, stronger effect = lower value 1.02 | locus YDR195W, strain ref2 1.01 | locus YDR297W, strain sur2, stronger effect = lower value 1.03 | locus YDR318W, strain mcm21, stronger effect = lower value 0.994 | locus YDR334W, strain swr1, stronger effect = lower value 1 | locus YDR335W, strain msn5, stronger effect = lower value 1.01 | locus YDR388W, stronger effect = lower value 0.998 | locus YDR392W, strain spt3, stronger effect = lower value 0.942 | locus YDR502C, strain sam2, stronger effect = lower value 0.996 | locus YEL003W, strain gim4, stronger effect = lower value 1.03 | locus YEL037C, strain rad23, stronger effect = lower value 1.01 | locus YEL061C, strain CIN8 (second series), stronger effect = lower value 1 | locus YEL061C, strain CIN8, stronger effect = lower value 1.01 | locus YER015W, strain faa2, stronger effect = lower value 1.01 | locus YER016W, strain bim1, stronger effect = lower value 0.994 | locus YER110C, stronger effect = lower value 0.99 | locus YER111C, strain swi4, stronger effect = lower value 1 | locus YER155C, strain BEM2 (second series), stronger effect = lower value 1.08 | locus YER155C, strain BEM2, stronger effect = lower value 1 | locus YER167W, strain BCK2, stronger effect = lower value 0.99 | locus YFR010W, strain ubp6, stronger effect = lower value 1.01 | locus YGL078C, strain dbp3, stronger effect = lower value 0.995 | locus YGL086W, strain mad1, stronger effect = lower value 0.987 | locus YGL167C, strain pmr1, stronger effect = lower value 1.03 | locus YGL173C, strain kem1, stronger effect = lower value 1.04 | locus YGL227W, strain vid30, stronger effect = lower value 1.01 | locus YGL240W, strain doc1, stronger effect = lower value 1.04 | locus YGL248W, strain PDE1, stronger effect = lower value 0.993 | locus YGL253W, strain hxk2, stronger effect = lower value 0.985 | locus YGR078C, strain PAC10, stronger effect = lower value 1.03 | locus YGR135W, strain pre9, stronger effect = lower value 1.01 | locus YGR229C, strain SMI1, stronger effect = lower value 1.06 | locus YGR252W, strain gcn5, stronger effect = lower value 0.977 | locus YHR013C, strain ard1, stronger effect = lower value 1 | locus YHR027C, strain rpn1, stronger effect = lower value 1.01 | locus YHR030C, strain SLT2, stronger effect = lower value 0.991 and 1.04 | locus YHR079C, strain IRE1 (second series), stronger effect = lower value 0.991 | locus YHR079C, strain IRE1, stronger effect = lower value 1.04 | locus YHR094C, strain hxt1, stronger effect = lower value 0.991 | locus YHR129C, strain ARP1, stronger effect = lower value 0.999 | locus YHR142W, strain chs7, stronger effect = lower value 0.99 | locus YHR200W, strain rpn10, stronger effect = lower value 0.988 | locus YIL066C, strain RNR3, stronger effect = lower value 1 | locus YIL073C, strain SPO22, stronger effect = lower value 0.949 | locus YIL125W, strain kgd1, stronger effect = lower value 0.99 | locus YIR030C, strain dcg1, stronger effect = lower value 0.994 | locus YJL092W, strain hpr5, stronger effect = lower value 1.03 | locus YJL095W, strain BCK1 (second series), stronger effect = lower value 1.03 | locus YJL095W, strain BCK1, stronger effect = lower value 1.05 and 1.04 | locus YJL115W, strain asf1, stronger effect = lower value 1.01 | locus YJL129C, strain trk1, stronger effect = lower value 1.02 | locus YJL134W, strain LCB3, stronger effect = lower value 0.997 | locus YJL154C, strain vps35, stronger effect = lower value 1.01 | locus YJL164C, strain tpk1, stronger effect = lower value 0.989 | locus YJL166W, strain qcr8, stronger effect = lower value 1.03 | locus YJL168C, strain set2, stronger effect = lower value 0.998 | locus YJL187C, strain SWE1 (second series), stronger effect = lower value 1 | locus YJL187C, strain SWE1, stronger effect = lower value 1.02 | locus YJR043C, strain POL32, stronger effect = lower value 0.995 | locus YJR066W, strain TOR1, stronger effect = lower value 1.01
